# Source: the supplement of paper PMC8728848
# This excerpt belongs to a sample that is enriched for the strongest signals.
# B1: F17aG (Escherichia coli), Q99003 (protein)
# chain: MTNFYKVFLAVFILVCCNISQAAVSFIGSTENDVGPSLGSYSRTHAMDNLPFVYDTRNKIGYQNANVWHISKGFCVGLDGKVDLPVVGSLDGQSIYGLTEEVGLLIWMGDTKYSRGTAMSGNSWENVFSGWCVGANTASTQGLSVRVTPVILKRNSSARYSVQKTSIGSIRMRPYNGSSAGSVQTTVNFSLNPFTLNDTVTSCRLLTPSAVNVSLAAISAGQLPSSGDEVVAGTTSLKLQCDAGVTVWATLTDATTPSNRSDILTLTGASTATGVGLRIYKNTDSTPLKFGPDSPVKGNENQWQLSTGTETSPSVRLYVKYVNTGEGINPGTVNGISTFTFSYQ
# B2: Als1 (Candida albicans), P46590 (protein)
# chain: KTITGVFDSFNSLTWSNAANYAFKGPGYPTWNAVLGWSLDGTSANPGDTFTLNMPCVFKYTTSQTSVDLTADGVKYATCQFYSGEEFTTFSTLTCTVNDALKSSIKAFGTVTLPIAFNVGGTGSSTDLEDSKCFTAGTNTVTFNDGDKDISIDVEFEKSTVDPSGYLYASRVMPSLNKVTTLFVAPQCENGYTSGTMGFSSSNGDVAIDCSNIHIGITKGLNDWNYPVSSESFSYTKTCTSNGIQIKYQNVPAGYRPFIDAYISATDVNQYTLAYTNDYTCAGSRLQSKPFTLRWTGYKNSDAGSNGIVIVATTRTVTDSTTAVTTLPFNPSVDKTKTIEILQPIPTTTITTSYVGVTTSYLTKTAPIGETATVIVDVPYHTTTTVTSEWTGTITTTTTRTNPTDSIDTVVVQVP
# Legend:
# Assay in all cases: glycan array binding signal (z-score within array); higher = stronger binding
# Conditions in all cases: glycan notation: IUPAC condensed, linker removed
# [1] = target: Fuc(a1-2)Gal(b1-3)GalNAc(b1-3)Gal(a1-4)Gal(b1-4)Glc
# How it was run: (§1)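 Glycan array data came from 3228 arrays in the Consortium for Functional Glycomics database, and only arrays with an available protein sequence were kept. Glycan names were put into IUPAC-condensed notation, and columns mapping to the same glycan were averaged. The binding signal is a within-array Z-score, averaged across arrays of one protein sequence run at different concentrations or buffers and across linkers. A negative Z-score can be read as non-binding.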
# [2] = target: Fuc(a1-2)Gal(b1-3)GlcNAc(b1-3)[Fuc(a1-3)[Gal(b1-4)]GlcNAc(b1-6)]Gal(b1-4)Glc
# How it was run: as §1
# [3] = target: Fuc(a1-2)Gal(b1-3)[Fuc(a1-4)]GlcNAc(b1-2)Man(a1-3)[Fuc(a1-2)Gal(b1-3)[Fuc(a1-4)]GlcNAc(b1-2)Man(a1-6)]Man(b1-4)GlcNAc(b1-4)GlcNAc
# How it was run: as §1
# [4] = target: Fuc(a1-2)Gal(b1-3)[Fuc(a1-4)]GlcNAc(b1-3)[Fuc(a1-3)[Gal(b1-4)]GlcNAc(b1-6)]Gal(b1-4)Glc
# How it was run: as §1
# [5] = target: Fuc(a1-2)Gal(b1-4)[Fuc(a1-3)]GlcNAc(b1-2)[Fuc(a1-2)Gal(b1-4)[Fuc(a1-3)]GlcNAc(b1-4)]Man(a1-3)[Fuc(a1-2)Gal(b1-4)[Fuc(a1-3)]GlcNAc(b1-2)Man(a1-6)]Man(b1-4)GlcNAc(b1-4)GlcNAc
# How it was run: as §1
# [6] = target: Fuc(a1-2)[GalNAc(a1-3)]Gal(b1-3)GlcNAc(b1-2)Man(a1-3)[Fuc(a1-2)[GalNAc(a1-3)]Gal(b1-3)GlcNAc(b1-2)Man(a1-6)]Man(b1-4)GlcNAc(b1-4)[Fuc(a1-6)]GlcNAc
# How it was run: as §1
# [7] = target: Fuc(a1-2)[GalNAc(a1-3)]Gal(b1-3)GlcNAc(b1-3)GalNAc
# How it was run: as §1
# [8] = target: Fuc(a1-2)[GalNAc(a1-3)]Gal(b1-4)GlcNAc(b1-3)Gal(b1-4)GlcNAc(b1-3)Gal(b1-4)GlcNAc
# How it was run: as §1
# [9] = target: Gal(a1-3)Gal(b1-4)GlcNAc(b1-3)GalNAc
# How it was run: as §1
# [10] = target: Gal(a1-3)Gal(b1-4)[Fuc(a1-3)]GlcNAc(b1-2)Man(a1-3)[Gal(a1-3)Gal(b1-4)[Fuc(a1-3)]GlcNAc(b1-2)Man(a1-6)]Man(b1-4)GlcNAc(b1-4)GlcNAc
# How it was run: as §1
# [11] = target: Gal(a1-4)Gal(b1-4)GlcNAc(b1-3)Gal(b1-4)Glc
# How it was run: as §1
# [12] = target: Gal(b1-2)Gal
# How it was run: as §1
# [13] = target: Gal(b1-3)Gal(b1-4)GlcNAc
# How it was run: as §1
# [14] = target: Gal(b1-3)GlcNAc(b1-3)Gal(b1-4)Glc
# How it was run: as §1
# [15] = target: Gal(b1-3)GlcNAc(b1-3)Gal(b1-4)GlcNAc
# How it was run: as §1
# [16] = target: Gal(b1-3)[Fuc(a1-4)]GlcNAc(b1-2)Man(a1-3)[Gal(b1-3)[Fuc(a1-4)]GlcNAc(b1-2)Man(a1-6)]Man(b1-4)GlcNAc(b1-4)GlcNAc
# How it was run: as §1
# [17] = target: Gal(b1-3)[Neu5Ac(a2-6)]GalNAc
# How it was run: as §1
# [18] = target: Gal(b1-4)GlcNAc
# How it was run: as §1
# [19] = target: Gal(b1-4)GlcNAc(b1-2)Man(a1-3)[Gal(b1-4)GlcNAc(b1-2)Man(a1-6)]Man(b1-4)GlcNAc(b1-4)GlcNAc
# How it was run: as §1
# [20] = target: Gal(b1-4)GlcNAc(b1-3)Gal(b1-4)Glc
# How it was run: as §1
# [21] = target: Gal(b1-4)GlcNAc(b1-3)[GlcNAc(b1-6)]Gal(b1-4)GlcNAc
# How it was run: as §1
# [22] = target: Gal(b1-4)GlcNAc(b1-6)Gal(b1-4)GlcNAc(b1-6)GalNAc
# How it was run: as §1
# [23] = target: Gal3S(b1-3)GalNAc
# How it was run: as §1
# [24] = target: GalNAc(b1-3)Gal(a1-4)Gal(b1-4)GlcNAc(b1-3)Gal(b1-4)Glc
# How it was run: as §1
# [25] = target: GalNAc(b1-3)GalNAc
# How it was run: as §1
# [26] = target: Glc(a1-4)Glc
# How it was run: as §1
# [27] = target: GlcNAc(a1-4)Gal(b1-3)GlcNAc
# How it was run: as §1
# [28] = target: GlcNAc(a1-4)Gal(b1-4)GlcNAc(b1-3)Gal(b1-4)GlcNAc
# How it was run: as §1
# [29] = target: GlcNAc(a1-6)Gal(b1-4)GlcNAc
# How it was run: as §1
# [30] = target: GlcNAc(b1-2)Man(a1-3)[GlcNAc(b1-2)Man(a1-6)]Man(b1-4)GlcNAc(b1-4)[Fuc(a1-6)]GlcNAc
# How it was run: as §1
# [31] = target: GlcNAc(b1-3)[GlcNAc(b1-6)]Gal(b1-4)GlcNAc
# How it was run: as §1
# [32] = target: Man(a1-2)Man(a1-2)Man(a1-6)[Man(a1-3)]Man
# How it was run: as §1
# [33] = target: Man(a1-3)[Man(a1-6)]Man(a1-6)[Man(a1-3)]Man
# How it was run: as §1
# [34] = target: Neu5Ac(a2-3)Gal(b1-3)GlcNAc(b1-3)Gal(b1-4)GlcNAc
# How it was run: as §1
# [35] = target: Neu5Ac(a2-3)Gal(b1-3)GlcNAc(b1-4)Gal(b1-4)Glc
# How it was run: as §1
# [36] = target: Neu5Ac(a2-3)Gal(b1-3)[Fuc(a1-4)]GlcNAc(b1-3)Gal(b1-4)[Fuc(a1-3)]GlcNAc
# How it was run: as §1
# [37] = target: Neu5Ac(a2-3)Gal(b1-4)GlcNAc(b1-3)Gal
# How it was run: as §1
# [38] = target: Neu5Ac(a2-3)Gal(b1-4)GlcNAc(b1-3)Gal(b1-4)GlcNAc(b1-3)Gal(b1-4)GlcNAc(b1-2)Man(a1-3)[Neu5Ac(a2-3)Gal(b1-4)GlcNAc(b1-3)Gal(b1-4)GlcNAc(b1-3)Gal(b1-4)GlcNAc(b1-2)Man(a1-6)]GalNAc
# How it was run: as §1
# [39] = target: Neu5Ac(a2-3)Gal(b1-4)[Fuc(a1-3)]GlcNAc(b1-6)[Neu5Ac(a2-3)Gal(b1-3)]GalNAc
# How it was run: as §1
# [40] = target: Neu5Ac(a2-3)[GalNAc(b1-4)]Gal(b1-4)Glc
# How it was run: as §1
# [41] = target: Neu5Ac(a2-6)Gal(b1-4)GlcNAc(b1-3)Gal(b1-4)GlcNAc(b1-6)[Gal(b1-3)]GalNAc
# How it was run: as §1
# [42] = target: Neu5Ac(a2-8)Neu5Ac
# How it was run: as §1
# [43] = target: Neu5Ac(a2-8)Neu5Ac(a2-3)Gal(b1-3)GalNAc(b1-4)[Neu5Ac(a2-3)]Gal(b1-4)Glc
# How it was run: as §1
# [44] = target: Neu5Ac(a2-8)Neu5Ac(a2-8)Neu5Ac(a2-3)Gal(b1-4)Glc
# How it was run: as §1
# [45] = target: Neu5Ac(a2-8)Neu5Gc(a2-3)Gal(b1-4)GlcNAc
# How it was run: as §1
# [46] = target: Neu5Gc(a2-8)Neu5Ac(a2-3)Gal(b1-4)GlcNAc
# How it was run: as §1
binder,measurement,setting,value
B1,glycan array binding signal (z-score),[1],-0.23
same,glycan array binding signal (z-score),[2],-0.148
same,glycan array binding signal (z-score),[3],-0.169
same,glycan array binding signal (z-score),[4],-0.139
same,glycan array binding signal (z-score),[5],-0.163
same,glycan array binding signal (z-score),[6],-0.143
same,glycan array binding signal (z-score),[7],-0.113
same,glycan array binding signal (z-score),[8],0.023
same,glycan array binding signal (z-score),[9],-0.168
same,glycan array binding signal (z-score),[10],-0.157
same,glycan array binding signal (z-score),[11],-0.154
same,glycan array binding signal (z-score),[12],-0.25
same,glycan array binding signal (z-score),[13],-0.151
same,glycan array binding signal (z-score),[14],-0.252
same,glycan array binding signal (z-score),[15],-0.236
same,glycan array binding signal (z-score),[16],-0.119
same,glycan array binding signal (z-score),[17],-0.205
same,glycan array binding signal (z-score),[18],-0.14
same,glycan array binding signal (z-score),[19],-0.254
same,glycan array binding signal (z-score),[20],-0.147
same,glycan array binding signal (z-score),[21],1.53
same,glycan array binding signal (z-score),[22],-0.312
same,glycan array binding signal (z-score),[23],-0.244
same,glycan array binding signal (z-score),[24],-0.179
same,glycan array binding signal (z-score),[25],1.69
same,glycan array binding signal (z-score),[26],-0.243
same,glycan array binding signal (z-score),[27],-0.089
same,glycan array binding signal (z-score),[28],-0.182
same,glycan array binding signal (z-score),[29],-0.243
same,glycan array binding signal (z-score),[30],-0.17
B2,glycan array binding signal (z-score),[31],-0.361
same,glycan array binding signal (z-score),[32],-0.553
same,glycan array binding signal (z-score),[33],1.09
same,glycan array binding signal (z-score),[34],-0.473
same,glycan array binding signal (z-score),[35],4.25
same,glycan array binding signal (z-score),[36],-0.015
same,glycan array binding signal (z-score),[37],-0.274
same,glycan array binding signal (z-score),[38],3.84
same,glycan array binding signal (z-score),[39],2.16
same,glycan array binding signal (z-score),[40],-0.291
same,glycan array binding signal (z-score),[41],-0.05
same,glycan array binding signal (z-score),[42],-0.045
same,glycan array binding signal (z-score),[43],-0.627
same,glycan array binding signal (z-score),[44],-0.083
same,glycan array binding signal (z-score),[45],-0.049
same,glycan array binding signal (z-score),[46],4.63
